# MARV entry inh: blocks Marburg virus binding to or entry into cells; actives 1.8% (n = 300,000); Potency, µM (doses to about 37.8 µM), usual class: inhibitors; Marburg virus pseudotyped entry inhibition, cell reporter; calls by dose curve; tested in HEK293 cells
# LASV entry inh: blocks Lassa virus binding to or entry into cells; actives 1.2% (n = 300,000); Potency, µM (top dose mostly 37.9 µM), hits mostly inhibitors; Lassa virus pseudotype entry inhibition, cell reporter; AID 540256; calls by dose curve; tested in HEK293 cells; further: nearly all actives have a fitted effect of over 50% in size
# HCMV antiviral: blocks human cytomegalovirus replication. HFF cells, HCMV-luciferase reporter, 72 h; stronger effect = lower value. activity change, negative = inhibition, % at 57.5 µM. actives 4.5% (n = 410,000). AID 1259415; in the data active means activity change below about -60%; inconclusive means no clear call, values can overlap the other calls; inactive means above about -39%
#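 Human foreskin fibroblasts infected with luciferase-reporter HCMV at MOI 1 PFU/cell, compounds at two doses. Luciferase measured 72 h post infection; normalized to buffer-only basal and Salinomycin (10uM) controls.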
# FMDV inh: antivirals against foot and mouth disease virus | actives 1.2% (n = 410,000) | FMDV antiviral cell-based qHTS | Potency, µM (titrated, usually from 57.9 µM), actives largely listed as inhibitors | AID 1159524; calls by dose curve; tested in HEK293T cells; further: read-out not given here; nearly all actives have a fitted effect of over 45% in size
# HCV inh: inhibitors of hepatitis C virus infection. Huh7.5.1 HCVcc-Cre infection, luciferase reporter, 44 h. Potency, µM (doses to about 41.8 µM), hits mostly inhibitors. AID 651820. actives 3.4% (n = 340,000)
#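 Cells seeded at 1,000/well and cultured 4 h, then compounds added followed by HCVcc-Cre virus (~0.5 moi). After 44 h further culture, luciferase substrate was added, plates held 15 min at room temperature, and luminescence read for 15 sec.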
# FBPA Giardia inh: blocks Giardia fructose-bisphosphate aldolase activity; A8B2U2; purified Giardia FBPA; Potency, µM (doses to about 59.6 µM), actives largely listed as inhibitors; actives 0.71% (n = 290,000); AID 2451; further: nearly all actives have a fitted effect of over 55% in size
# Target sequence (A8B2U2 whole entry, looked up): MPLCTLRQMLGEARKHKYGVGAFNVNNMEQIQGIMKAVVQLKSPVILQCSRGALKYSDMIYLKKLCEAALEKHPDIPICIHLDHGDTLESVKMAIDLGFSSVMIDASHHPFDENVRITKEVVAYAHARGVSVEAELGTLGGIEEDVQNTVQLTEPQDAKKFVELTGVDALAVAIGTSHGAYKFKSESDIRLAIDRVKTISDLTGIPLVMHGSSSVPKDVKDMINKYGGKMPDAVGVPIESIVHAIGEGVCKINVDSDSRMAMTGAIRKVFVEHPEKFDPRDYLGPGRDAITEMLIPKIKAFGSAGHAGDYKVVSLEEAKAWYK
#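 40 nM FBPA preincubated 10 min at RT with compound (up to 57.5 uM final), then substrate plus GAPDH/TPI/NAD/arsenate coupling and diaphorase/resazurin added. Fluorescence read after 20 min at RT, 525/598 nm.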
# A number is an active result; – = inactive; ? = inconclusive; · = no result given. Only some compounds are listed: those with a hit (about 8.3% of all), similar ones and a draw of the others. Unless noted, the call rests on the fitted dose curve; in most records, active means well fitted curve in the direction sought with a large enough effect; inconclusive means small, poorly fitted or top-dose-only effect, or another doubt; inactive means no such curve, though single readings can be large; an effect the other way counts as inactive or inconclusive.
SMILES,MARV entry inh,LASV entry inh,HCMV antiviral,FMDV inh,HCV inh,FBPA Giardia inh
COc1ccccc1CNc1ncnc2sccc12,6.3µM,?,-76,–,?,–
OC1CCC2Cc3ccccc3N=C12 (centres undefined),·,·,·,·,·,–
COc1ccc([C@H]2c3cc(OC)c(OC)cc3C[C@@H](C)[C@@H]2C)cc1OC,·,·,·,–,·,–
COc1ccc(OC)c2[nH]c(=O)c(CCNS(=O)(=O)c3ccccc3)cc12,–,–,–,–,–,?
COc1cccc(NC(=O)C2=C(C)C(=O)OC23CCN(C(C)=O)CC3)c1,·,–,?,–,·,·
O=C(CSc1nc2c([nH]c3ccccc32)c(=O)n1-c1ccccc1)NCc1ccc(F)cc1,·,?,–,–,·,·
CCOC(=O)c1c(C)[nH]c(C)c1C(=O)COC(=O)c1cccc(S(=O)(=O)NC)c1,–,–,–,–,–,–
COc1ccccc1/C=C/C(=O)OCC(=O)c1c[nH]c2ccccc12,?,–,–,–,?,·
Cn1c(=O)n(C)c2cc(NS(=O)(=O)c3ccc(C(C)(C)C)cc3)c(NCc3ccccc3)cc21,–,–,–,–,·,·
COc1ccc(-c2cn[nH]c2-c2ccc(OC)cc2O)cc1,–,?,-65,–,?,–
CCOC(=O)CSc1nc(Nc2ccc3c(c2)OCO3)c2ccccc2n1,–,–,–,?,?,–
CCN1C(=O)/C(=C\C=C2/C=CC=CN2CC)SC1=S,–,–,–,–,–,?
COC(=O)c1cc(=O)n(CCc2ccc(OC)c(OC)c2)c(=Nc2ccc(F)c(Cl)c2)s1,–,·,–,28µM,?,–
Cc1ccc(-n2ncc3c(N4CCN(Cc5ccccc5)CC4)ncnc32)cc1C,·,?,?,14.1µM,·,·
O=C(Nc1nnc(CC2=CCCCC2)s1)c1cccs1,–,–,–,–,–,–
CCCNC(=O)c1ccc(-n2c(-c3ccccc3)cc3c2CCC(C)C3)cc1 (centres undefined),·,?,-99,?,·,·
COC(=O)c1ccc(NC(=O)CCc2nnc3ccc(N4CCC5(CC4)OCCO5)nn23)cc1,–,–,–,28µM,–,–
O=C(NCCN1CCCC1)c1ccc(Cn2c(=S)[nH]c3cc4c(cc3c2=O)OCO4)cc1,?,–,–,–,?,–
O=C(Cc1ccc([N+](=O)[O-])cc1)c1c(O)cc(O)cc1O,·,·,–,–,–,–
CC(C)(C)NC(=S)N/N=C/c1cccnc1,–,?,-65.4,–,–,–
C=CCCCCCCCCCCC/C=C/C(O)COC(C)=O (centres undefined),·,·,·,–,·,–
CCCCNC(=O)CSc1nc2nc(C)c(Cc3ccccc3C)c(C)n2n1,–,?,–,–,·,·
COc1ccc(C2CC(=O)c3c(C)nc(N4CCN(Cc5ccccc5)CC4)nc3C2)cc1OC (centres undefined),18µM,8.2µM,-98,11µM,3.5µM,–
COc1ccccc1CNC(=O)COC(=O)/C=C/c1cccs1,–,–,–,–,–,–
Cc1cc(C(=O)CSc2nnc(-c3ccco3)o2)c(C)n1-c1ccc2c(c1)OCCO2,–,?,–,?,12.6µM,–
SMILES,MARV entry inh,LASV entry inh,HCMV antiviral,FMDV inh,HCV inh,FBPA Giardia inh
C[C@@H]1CN([C@H](C)CO)C(=O)c2cc(NC(=O)Nc3ccc(F)cc3)ccc2O[C@@H](C)CCCCO[C@H]1CN(C)Cc1ccc(C(=O)O)cc1,·,·,–,–,·,·
COc1cc(NC(=O)c2ccccc2)c(OC)cc1Cl,–,–,–,–,?,–
O=C(COc1ccccc1Cl)Nc1ccc(N2CCN(C(=O)c3ccccc3)CC2)cc1,·,·,–,22µM,5µM,·
Cc1cc(NC(=O)Nc2ccc(N(C)C)cc2)c2cc(F)cc(F)c2n1,·,·,·,–,·,–
COCC(C)n1c(SCC(=O)c2cc(C)n(C)c2C)nc2ccccc2c1=O (centres undefined),?,·,–,?,?,–
Clc1cccc(-n2ncc3c(N4CCN(Cc5ccccc5)CC4)ncnc32)c1,·,–,–,?,·,·
CC1(C)O[C@H]2[C@@H](O1)[C@@H](C(=O)Nc1ccccc1O)O[C@@H]1OC(C)(C)O[C@@H]12,–,–,–,–,·,·
O=C(Cn1nc2c(cc1=O)CCCC2)Nc1ccccc1C(F)(F)F,·,–,–,–,·,·
O=C(/C=C/c1cn(-c2ccccc2)nc1-c1cccnc1)N1CCCC1,·,·,–,–,–,–
COc1ccc(OC)c2[nH]c(=O)c(CCNC(=O)c3ccc(S(=O)(=O)N4CCCC4)cc3)cc12,?,–,–,?,11µM,–
COc1cccc(-c2nnc3n2N=C(c2ccc(OC)cc2OC)CS3)c1,·,·,·,·,·,–
CCN(CC)C(=O)c1sc(NC(=O)c2nc3ncccn3n2)c(C(=O)OC)c1C,–,–,–,–,·,·
O=C1CN(C(=O)c2ccc(Cl)c(S(=O)(=O)N3CCc4ccccc43)c2)c2ccccc2N1,3.5µM,?,?,?,–,–
CC1CCCCN1C(=O)CSc1nc2ccccc2nc1Cc1ccccc1 (centres undefined),·,?,-71.8,–,·,·
COc1ccccc1N/C(N)=N/c1nc(C)cc(C)n1,·,·,–,?,–,–
O=C(CF)N(O)c1ccc(C=Cc2ccccc2)cc1,1µM,1.12µM,-79.4,–,?,·
CCc1ccccc1NC(=S)N(CCc1ccncc1)C(C)C,·,·,-92.6,–,–,–
COc1ccc(/C=N/NC(=O)C(=O)/C=C2\NC3(CCCC3)Cc3ccccc32)cc1,?,–,–,?,10µM,–
Cc1ccc(C(=O)N(C)CC(=O)Nc2ccc(Cl)c(C(F)(F)F)c2)cc1S(=O)(=O)N1CCCCC1,·,·,–,?,7.9µM,·
CCOc1cc(C(=O)N(Cc2nc(-c3ccc(C)cc3)no2)C(C)C)cc(OCC)c1OCC,–,–,-83.0,?,·,·
Cn1nc([N+](=O)[O-])nc1Sc1nnc(-c2ccccc2)o1,?,–,-90,22µM,–,–
Cc1ccc(CNC(=O)O[C@H]2CC[C@@]34CCCN3C(=O)CCC[C@H]4[C@H]2Cc2ccccc2)o1,·,·,–,·,·,·
Cc1ccc(C(=O)N(Cc2nc(-c3ccc(C)cc3)no2)C(C)C)cc1,·,·,–,–,–,–
COc1cc(NC(=O)CN2c3ccccc3CC2C)cc(OC)c1OC (centres undefined),?,–,–,–,?,–
CC1CCc2c(cc(-c3ccccc3)n2-c2ccc(C(=O)NC(C)C)cc2)C1 (centres undefined),·,?,-99,–,·,·
SMILES,MARV entry inh,LASV entry inh,HCMV antiviral,FMDV inh,HCV inh,FBPA Giardia inh
COc1ccc(-n2nc3c(N4CCCC(C(=O)NCc5cccc(F)c5)C4)nnc(C)c3c2C)cc1 (centres undefined),·,–,-84,–,·,·
Nc1nc(SCC(=O)Nc2cccc(F)c2)n[nH]1,·,·,-100,–,–,·
COc1cc(OC)c(C2=NOC(C(=O)N3CCCc4ccccc43)C2)cc1Cl (centres undefined),?,–,–,–,5.6µM,–
Cc1ccc(OCC(=O)Nc2cccc(C(=O)OCc3cc(=O)n4cc(C)sc4n3)c2)cc1,·,–,?,–,·,·
Cc1cc2c3c([nH]c2cc1S(=O)(=O)N1CCC2(CC1)OCCO2)CCCC3=O,·,·,?,–,22µM,·
Cc1noc(C)c1S(=O)(=O)N1CCC(C(=O)N2CCN(c3ccccc3Cl)CC2)CC1,–,–,–,–,–,–
CC(C)=CCc1c2c(c3occ(-c4ccc(O)c(O)c4)c(=O)c3c1O)C=CC(C)(C)O2,?,15.8µM,–,?,?,–
